From ChEMBL document CHEMBL2218924, “A broad activity screen in support of a chemogenomic map for kinase signalling research and drug discovery” (Biochem J, 2013) come the findings set out here.

Sequence of RAF proto-oncogene serine/threonine-protein kinase (Homo sapiens) (P04049 whole entry): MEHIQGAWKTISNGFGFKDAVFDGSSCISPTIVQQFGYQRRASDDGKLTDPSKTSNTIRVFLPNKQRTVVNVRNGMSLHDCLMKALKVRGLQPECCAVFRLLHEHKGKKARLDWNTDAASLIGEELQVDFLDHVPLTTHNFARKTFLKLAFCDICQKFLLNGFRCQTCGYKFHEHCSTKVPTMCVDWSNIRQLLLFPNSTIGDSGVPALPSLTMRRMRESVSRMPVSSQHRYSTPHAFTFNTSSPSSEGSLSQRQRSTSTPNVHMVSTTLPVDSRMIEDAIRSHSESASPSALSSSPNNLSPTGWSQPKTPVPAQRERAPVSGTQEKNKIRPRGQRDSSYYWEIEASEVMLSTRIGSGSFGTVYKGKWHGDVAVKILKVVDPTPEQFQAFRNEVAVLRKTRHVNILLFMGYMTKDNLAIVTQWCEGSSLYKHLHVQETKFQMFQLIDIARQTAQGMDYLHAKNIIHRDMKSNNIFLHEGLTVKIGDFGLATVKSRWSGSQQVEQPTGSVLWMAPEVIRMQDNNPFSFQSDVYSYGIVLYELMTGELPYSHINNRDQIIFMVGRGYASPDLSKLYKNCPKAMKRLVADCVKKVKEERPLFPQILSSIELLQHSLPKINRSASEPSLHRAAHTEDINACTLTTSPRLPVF
Sequence of Mast/stem cell growth factor receptor Kit (Homo sapiens) (P10721 whole entry): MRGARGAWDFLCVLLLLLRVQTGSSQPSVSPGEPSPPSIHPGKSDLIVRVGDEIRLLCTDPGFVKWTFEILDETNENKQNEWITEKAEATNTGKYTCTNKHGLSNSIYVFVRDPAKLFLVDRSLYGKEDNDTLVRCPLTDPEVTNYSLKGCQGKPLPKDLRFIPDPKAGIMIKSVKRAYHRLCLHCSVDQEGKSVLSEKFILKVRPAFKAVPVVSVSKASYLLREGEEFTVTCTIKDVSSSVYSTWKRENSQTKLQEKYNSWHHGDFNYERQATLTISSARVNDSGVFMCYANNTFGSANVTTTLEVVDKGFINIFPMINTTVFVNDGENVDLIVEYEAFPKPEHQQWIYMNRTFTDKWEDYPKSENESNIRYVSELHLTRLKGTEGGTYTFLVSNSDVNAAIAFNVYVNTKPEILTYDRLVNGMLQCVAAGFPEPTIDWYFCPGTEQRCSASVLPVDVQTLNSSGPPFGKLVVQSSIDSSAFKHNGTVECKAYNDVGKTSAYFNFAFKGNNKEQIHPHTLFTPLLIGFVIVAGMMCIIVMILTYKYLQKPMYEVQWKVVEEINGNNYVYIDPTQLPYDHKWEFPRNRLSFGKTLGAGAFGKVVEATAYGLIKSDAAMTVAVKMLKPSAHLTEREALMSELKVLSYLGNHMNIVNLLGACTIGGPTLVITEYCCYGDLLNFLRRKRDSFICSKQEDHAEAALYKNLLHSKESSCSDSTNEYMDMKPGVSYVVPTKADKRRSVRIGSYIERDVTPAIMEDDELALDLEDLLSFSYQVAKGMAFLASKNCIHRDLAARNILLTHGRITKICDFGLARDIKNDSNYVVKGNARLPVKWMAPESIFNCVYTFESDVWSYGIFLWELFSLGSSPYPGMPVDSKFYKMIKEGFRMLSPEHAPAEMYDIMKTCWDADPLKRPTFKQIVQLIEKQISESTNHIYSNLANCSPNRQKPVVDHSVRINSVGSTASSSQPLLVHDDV

The first test deals with Death-associated protein kinase 3 (Homo sapiens) (UniProt O43293). The settings on record: at 1 µM.
Sequence of Death-associated protein kinase 3 (Homo sapiens) (O43293 whole entry, looked up): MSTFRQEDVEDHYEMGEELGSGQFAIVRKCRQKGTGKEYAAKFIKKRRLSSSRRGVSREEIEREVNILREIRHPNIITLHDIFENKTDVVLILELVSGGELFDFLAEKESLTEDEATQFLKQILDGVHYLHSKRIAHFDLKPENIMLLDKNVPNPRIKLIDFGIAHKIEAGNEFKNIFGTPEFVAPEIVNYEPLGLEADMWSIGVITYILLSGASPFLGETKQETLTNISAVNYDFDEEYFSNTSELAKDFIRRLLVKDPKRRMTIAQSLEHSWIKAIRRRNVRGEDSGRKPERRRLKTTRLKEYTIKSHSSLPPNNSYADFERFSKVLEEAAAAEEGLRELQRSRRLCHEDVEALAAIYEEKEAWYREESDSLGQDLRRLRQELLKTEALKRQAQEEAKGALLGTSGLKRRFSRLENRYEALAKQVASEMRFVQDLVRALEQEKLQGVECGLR
For `O=c1[nH]c2ccccc2n1C1CCN(Cc2ccc(-c3nc4cc5[nH]cnc5cc4nc3-c3ccccc3)cc2)CC1`, the residual activity is 100%.
`O=C1Nc2ccc3ncsc3c2/C1=C/c1c[nH]cn1`: the residual activity was found to be 68%.
`O=[N+]([O-])/C=C/c1ccc2c(c1)OCO2`: the residual activity is 96%.
Same read-out and setting: under `COc1ccc2c(c[n+](C)c3c4cc5c(cc4ccc23)OCO5)c1OC` stands 94%; under `O=C1NC(=O)c2c1c1c3ccccc3n3c1c1c2c2ccccc2n1C1CCC3O1`, 80%; under `COc1cc2ncnc(Nc3ccc(OCc4ccccc4)cc3)c2cc1OC`, 86%.
Still for that read-out and setting: in the case of `C[S+]([O-])c1ccc(-c2nc(-c3ccc(F)cc3)c(-c3ccncc3)[nH]2)cc1` (configuration not stated) it was 98%; in that of `CC(C)[C@H](CO)Nc1nc(Nc2cccc(Cl)c2)c2ncn(C(C)C)c2n1`, 96%; in that of `COC(=O)[C@@]1(O)C[C@H]2O[C@]1(C)n1c3ccccc3c3c4c(c5c6ccccc6n2c5c31)C(=O)NC4`, 12%.

Another test has the same target. The settings on record: at 10 µM.
Regarding `O=c1[nH]c2ccccc2n1C1CCN(Cc2ccc(-c3nc4cc5[nH]cnc5cc4nc3-c3ccccc3)cc2)CC1`, the residual activity stood at 95%.
Still for that read-out and setting: in the case of `O=C1Nc2ccc3ncsc3c2/C1=C/c1c[nH]cn1` it was 50%; in that of `O=C1c2ccccc2-c2nc3nnnn3nc21`, 114%; in that of `COc1cc(OC)c(/C=C2\C(=O)Nc3ccccc32)c(OC)c1`, 96%.
As for `CCn1cnc2c(Nc3cccc(Cl)c3)nc(N[C@@H]3CCCC[C@@H]3N)nc21`, the residual activity came to 55%.
With `O=[N+]([O-])/C=C/c1ccc2c(c1)OCO2`, the residual activity stood at 128%.
Same read-out and setting: under `O=C1NC(=O)c2c1c1c3ccccc3n3c1c1c2c2ccccc2n1C1CCC3O1` stands 78%; under `COc1cc2ncnc(Nc3ccc(OCc4ccccc4)cc3)c2cc1OC`, 104%.
Take `C[S+]([O-])c1ccc(-c2nc(-c3ccc(F)cc3)c(-c3ccncc3)[nH]2)cc1` (configuration not stated): the residual activity is 100%.
Consider `COC(=O)[C@@]1(O)C[C@H]2O[C@]1(C)n1c3ccccc3c3c4c(c5c6ccccc6n2c5c31)C(=O)NC4`, for which the residual activity worked out at 2%.

A further test concerns the target RAF proto-oncogene serine/threonine-protein kinase (Homo sapiens) (UniProt P04049). To be noted: at 1 µM.
Consider `O=c1[nH]c2ccccc2n1C1CCN(Cc2ccc(-c3nc4cc5[nH]cnc5cc4nc3-c3ccccc3)cc2)CC1`, for which the residual activity turned out to be 94%.
For `O=C1Nc2ccc3ncsc3c2/C1=C/c1c[nH]cn1`, the residual activity came to 48%.
In the case of `COc1cc(OC)c(/C=C2\C(=O)Nc3ccccc32)c(OC)c1`, the residual activity stood at 67%.
As to `CCn1cnc2c(Nc3cccc(Cl)c3)nc(N[C@@H]3CCCC[C@@H]3N)nc21`, the residual activity was 68%.
On the same count and under the same terms, in the case of `N/C(=N\[N+](=O)[O-])N/N=C\c1ccc(-c2cccc([N+](=O)[O-])c2)o1` it was 88%; in that of `O=[N+]([O-])/C=C/c1ccc2c(c1)OCO2`, 87%.
Consider `COc1ccc2c(c1)/C(=C/c1cnc[nH]1)C(=O)N2`, for which the residual activity was determined as 75%.
With `O=C1NC(=O)c2c1c1c3ccccc3n3c1c1c2c2ccccc2n1C1CCC3O1`, the residual activity worked out at 77%.
On the same count and under the same terms, in the case of `COc1cc2ncnc(Nc3ccc(OCc4ccccc4)cc3)c2cc1OC` it was 86%; in that of `c1cc(-c2cnn3cc(-c4ccc(OCCN5CCCCC5)cc4)cnc23)ccn1`, 82%.
For the compound `C[S+]([O-])c1ccc(-c2nc(-c3ccc(F)cc3)c(-c3ccncc3)[nH]2)cc1` (configuration not stated), the residual activity is 17%.
Consider `CC(C)[C@H](CO)Nc1nc(Nc2cccc(Cl)c2)c2ncn(C(C)C)c2n1`, for which the residual activity was determined as 73%.
Same read-out and setting: in the case of `COC(=O)[C@@]1(O)C[C@H]2O[C@]1(C)n1c3ccccc3c3c4c(c5c6ccccc6n2c5c31)C(=O)NC4` it was 78%.

The next test shares this target. To be noted: at 10 µM.
Regarding `O=c1[nH]c2ccccc2n1C1CCN(Cc2ccc(-c3nc4cc5[nH]cnc5cc4nc3-c3ccccc3)cc2)CC1`, the residual activity came to 109%.
Same read-out and setting: in the case of `O=C1Nc2ccc3ncsc3c2/C1=C/c1c[nH]cn1` it was 35%; in that of `O=C1c2ccccc2-c2nc3nnnn3nc21`, 101%; in that of `COc1cc(OC)c(/C=C2\C(=O)Nc3ccccc32)c(OC)c1`, 67%.
On to `CCn1cnc2c(Nc3cccc(Cl)c3)nc(N[C@@H]3CCCC[C@@H]3N)nc21`, for which the residual activity came out at 23%.
On the same count and under the same terms, in the case of `N/C(=N\[N+](=O)[O-])N/N=C\c1ccc(-c2cccc([N+](=O)[O-])c2)o1` it was 80%; in that of `O=[N+]([O-])/C=C/c1ccc2c(c1)OCO2`, 101%; in that of `COc1ccc2c(c1)/C(=C/c1cnc[nH]1)C(=O)N2`, 74%.
On the same count and under the same terms, in the case of `O=C1NC(=O)c2c1c1c3ccccc3n3c1c1c2c2ccccc2n1C1CCC3O1` it was 98%; in that of `COc1cc2ncnc(Nc3ccc(OCc4ccccc4)cc3)c2cc1OC`, 96%.
In the case of `c1cc(-c2cnn3cc(-c4ccc(OCCN5CCCCC5)cc4)cnc23)ccn1`, the residual activity amounted to 47%.
On the same count and under the same terms, in the case of `C[S+]([O-])c1ccc(-c2nc(-c3ccc(F)cc3)c(-c3ccncc3)[nH]2)cc1` (configuration not stated) it was 3%; in that of `CC(C)[C@H](CO)Nc1nc(Nc2cccc(Cl)c2)c2ncn(C(C)C)c2n1`, 43%.
On the same count and under the same terms, in the case of `COC(=O)[C@@]1(O)C[C@H]2O[C@]1(C)n1c3ccccc3c3c4c(c5c6ccccc6n2c5c31)C(=O)NC4` it was 69%.

A further test concerns the target Mast/stem cell growth factor receptor Kit (Homo sapiens) (UniProt P10721). The settings on record: at 1 µM.
In the case of `O=c1[nH]c2ccccc2n1C1CCN(Cc2ccc(-c3nc4cc5[nH]cnc5cc4nc3-c3ccccc3)cc2)CC1`, the residual activity came to 121%.
`O=C1Nc2ccc3ncsc3c2/C1=C/c1c[nH]cn1`: the residual activity was 25%.
The same measure, in the same setting: in the case of `CCc1nc(-c2ccc(OC)cc2)[nH]c1-c1ccncc1` it was 127%; in that of `COc1cc(OC)c(/C=C2\C(=O)Nc3ccccc32)c(OC)c1`, 98%.
Same read-out and setting: in the case of `O=[N+]([O-])/C=C/c1ccc2c(c1)OCO2` it was 113%.
The same measure, in the same setting: in the case of `COc1ccc2c(c[n+](C)c3c4cc5c(cc4ccc23)OCO5)c1OC` it was 123%; in that of `COc1cc2ncnc(Nc3ccc(OCc4ccccc4)cc3)c2cc1OC`, 98%.
`c1cc(-c2cnn3cc(-c4ccc(OCCN5CCCCC5)cc4)cnc23)ccn1`: the residual activity was 5%.
The same measure, in the same setting: under `C[S+]([O-])c1ccc(-c2nc(-c3ccc(F)cc3)c(-c3ccncc3)[nH]2)cc1` (configuration not stated) stands 119%; under `CC(C)[C@H](CO)Nc1nc(Nc2cccc(Cl)c2)c2ncn(C(C)C)c2n1`, 117%.
For the compound `COC(=O)[C@@]1(O)C[C@H]2O[C@]1(C)n1c3ccccc3c3c4c(c5c6ccccc6n2c5c31)C(=O)NC4`, the residual activity is 76%.
